D2 antag: D2 dopamine receptor (human) antagonism | inhibition, % at 10 µM | P14416 | HEK293 TREx D2 cells, calcium flux, dopamine EC80 | hit rate 2% among 340,000; in the data active = inhibition above about 30%; inactive = below that, where a call was filed; note: 0% is about no effect
Target sequence (P14416 whole entry, looked up): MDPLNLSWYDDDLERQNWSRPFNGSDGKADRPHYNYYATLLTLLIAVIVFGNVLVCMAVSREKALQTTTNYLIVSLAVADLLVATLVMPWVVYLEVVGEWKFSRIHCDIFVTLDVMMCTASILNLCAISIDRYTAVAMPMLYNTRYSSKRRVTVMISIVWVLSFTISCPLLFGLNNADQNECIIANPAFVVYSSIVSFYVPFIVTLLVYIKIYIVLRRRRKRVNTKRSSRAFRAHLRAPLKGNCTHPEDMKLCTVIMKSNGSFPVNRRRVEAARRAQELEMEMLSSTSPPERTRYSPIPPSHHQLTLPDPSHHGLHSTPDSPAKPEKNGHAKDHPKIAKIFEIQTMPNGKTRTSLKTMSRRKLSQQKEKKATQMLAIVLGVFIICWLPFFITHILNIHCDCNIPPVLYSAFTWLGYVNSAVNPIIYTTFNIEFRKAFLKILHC
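Inhibition of EC80 dopamine-driven calcium flux, recorded kinetically, defines activity here; cells are a tetracycline-induced HEK293 T-REx line expressing force-coupled D2.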
D2 ag-1: human D2 receptor agonism in beta-arrestin assay; P14416; DiscoveRx PathHunter D2 beta-arrestin, luminescence, 90 min; 100% = 57 uM dopamine signal; activation, % (concentration not given with the values); hit rate 0.084% among 360,000; AID 624465; in the data active = activation above about 40%; inconclusive = between about 15% and that limit
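Agonist mode: compounds alone added to overnight-plated D2 PathHunter cells for 90 min at 37 C, with 57 uM final dopamine (EC100) defining full response. Beta-arrestin recruitment detected by chemiluminescent reagent, read after 1 h at ambient temperature.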
D2 PAM-1: human D2 receptor positive allosteric modulation | P14416 | potentiation, % (test concentration not listed) | hit rate 0.23% among 360,000 | DiscoveRx D2 beta-arrestin cells, luminescence, 90 min; 100% = 57 uM dopamine signal; in the data active = potentiation above about 50%; inconclusive = mostly about 30% to 49%
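PathHunter beta-arrestin assay in DiscoveRx D2 cells. Compounds were added with an EC20 of dopamine (50 nM final) for 90 min at 37 deg C. Luminescence was read 1 h after detection reagent, with 57 uM dopamine as the EC100 control.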
D2 PAM-2: D2 dopamine receptor (human) potentiation; P14416; HEK293 T-REx D2, calcium flux, EC20 dopamine potentiation; potentiation, % at 10 µM; hit rate 0.34% among 340,000; AID 485347;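 active = potentiation over 3 SD above the plate norm, cut at about 30% in these data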; note: 0% is about no effect
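Cells plated with tetracycline inducer and held overnight at 30 C; calcium dye loaded 30–90 min at room temperature; baseline taken, compound added and read 180 s; EC20 dopamine then added and read 180 s.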
D2 ag-2: D2 dopamine receptor (human) agonism; HEK293 T-REx D2 cells, calcium flux agonist mode; AID 485358; hit rate 0.53% among 340,000; activation, % at 2 µM;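 active = activation over 3 SD above normal in the single-dose calcium agonist read, cut at about 30% in these data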; note: 0% is about no effect
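Tetracycline-induced HEK293 T-REx cells with force-coupled D2 receptor, plated overnight at 30 C, loaded with no-wash calcium dye. After a 10 s baseline, compound was pin-added and calcium flux read kinetically for 180 s; calcium rises flagged agonists.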
* hit, by the source's call; u = inconclusive; x = no result given; ! = repeats disagree. Only some compounds are listed: those with a hit (about 2.4% of all), similar ones and a draw of the others.

SMILES | D2 antag | D2 ag-1 | D2 PAM-1 | D2 PAM-2 | D2 ag-2
CCOc1ccc(S(=O)(=O)N2CCN(Cc3nc4ccc(C)cc4o3)CC2)cc1 | x | x | x | 6 | x
COc1ccccc1N1CCN(CC(O)COc2ccc(Cl)c(C)c2)CC1 (configuration not stated) | x | x | x | -34 | 1
O=C(Cc1ccccc1[N+](=O)[O-])NC1CCN(Cc2ccccc2)CC1 | 48* | -2 | -5 | -29 | 1
CC(=O)N1CCc2cc(S(=O)(=O)NC(Cc3ccccc3)C(=O)Nc3cc(C)ccc3C)ccc21 (configuration not stated) | x | x | x | -12 | -2
COc1ccc(NC(=O)/C(C#N)=C\c2ccc(N3CCOCC3)o2)cc1 | 13 | -4 | -12 | -9 | 42*
COc1ccccc1N1CCN(CC(=O)c2c[nH]c3ccccc23)CC1 | 63* | 0 | -17 | -25 | -1
O=C(/C=C/c1ccccc1)N(c1ccccn1)C1CCCCC1 | 21 | 13 | 8 | -8 | 34*
COc1ccc(OC)c(NC(=O)CSc2n[nH]c(-c3ccccc3Cl)n2)c1 | x | x | x | -4 | 0
CCN1CCc2c(sc(NC(=O)c3ccc(S(=O)(=O)N(CC)c4ccccc4)cc3)c2C(N)=O)C1 | 9 | 1 | -9 | -6 | 52*
CCOc1ccccc1/C=C/c1onc(C)c1S(=O)(=O)N1CCC(C(=O)N(CC)CC)CC1 | 56* | -1 | -21 | -24 | -1
Cc1sc2ncnc(NCC(O)c3ccc([N+](=O)[O-])cc3)c2c1C (configuration not stated) | -4 | -2 | -4 | x | -3
CCCN1CCC(=O)N([C@H](CN=[N+]=[N-])Cc2ccccc2)CC1 | 38* | -3 | -13 | 6 | 0
CCN(CC)C(=O)N1CCN(Cc2ccc3c(c2)OCO3)CC1 | -16 | -2 | -4 | -10 | 33*
O=C(CN1CCC(NC(=O)c2ccco2)CC1)Nc1ccccc1C(F)(F)F | 50* | -1 | -6 | 9 | 0
Cc1nc2ncnn2c(C)c1CCC(=O)N1CCN(c2cccc(Cl)c2)CC1 | x | x | x | 0 | x
CC(=O)N1CCN(C(=S)c2ccc([N+](=O)[O-])cc2)CC1 | 48* | -5 | 1 | -16 | 0
c1ccc(CN2C3=NCCCN3c3ccccc32)cc1 | -25 | 3 | -15 | 12 | -3
O=C(NCc1n[nH]c(=S)n1-c1cccc(Cl)c1)c1ccc(S(=O)(=O)N2CCCCC2)cc1 | -12 | -9 | -16 | 33* | -2
COc1ccc(C(=O)N2CCN(c3nc4c(OC)cccc4s3)CC2)cc1OC | x | x | x | 0 | -2
O=C(O)c1cccc2c1C(=O)c1cc([N+](=O)[O-])cc([N+](=O)[O-])c1-2 | x | 74* | 8 | x | x
Cc1cc(N2CCCC2)nc(N2C3CCC2CC(O)(c2ccc(F)cc2)C3)n1 (configuration not stated) | 42* | x | x | -22 | 0
COc1ccc(CCNC2CCc3ccccc3C2)cc1 (configuration not stated) | 81* | -5 | -69 | -12 | -1
O=[N+]([O-])c1ccc(N2CCCC2)cc1NC(c1ccccc1)c1ccccc1 | 30* | 0 | -3 | 1 | 0
Cc1nn(C)c(C)c1NC(=S)Nc1ccc(S(=O)(=O)Nc2ncccn2)cc1 | 31* | 0 | -3 | 1 | 1
NS(=O)(=O)c1ccc(NC(=O)/C=C/c2cccc(Cl)c2)cc1 | 35* | 6 | -10 | -11 | 0
SMILES | D2 antag | D2 ag-1 | D2 PAM-1 | D2 PAM-2 | D2 ag-2
NC(=O)c1c(NC(=O)c2c(F)cccc2F)sc2c1CCN(Cc1ccccc1)C2 | -17 | -1 | -7 | -2 | 29
CN(CC(=O)Nc1ccc(F)cc1)C(=O)COC(=O)c1ccc(-c2ccccc2)cc1 | -10 | 3 | 3 | 2 | 1
OC(c1ccc(F)c(F)c1)c1nc(-c2cc(F)cc(F)c2)cs1 (configuration not stated) | x | 10 | -6 | x | x
CSc1ccc(OC2CCN(Cc3ccccc3)CC2)cc1 | 31* | -4 | -31 | -16 | 0
COC(CNS(=O)(=O)c1ccc(Cl)cc1)c1ccccc1 (configuration not stated) | 4 | 3 | -5 | -11 | -2
Clc1ccc(CN2CCC(Cc3ccccc3)CC2)cc1 | 48* | -1 | -41 | -33 | -1
Nc1[nH]c(=O)[nH]c(=O)c1N=Nc1ccc(C(=O)O)cc1 | 14 | -4 | -5 | 10 | -2
O=c1c2c(n3cnnc3n1-c1ccccc1)-c1ccccc1CC21CCCCC1 | 5 | 0 | 7 | -2 | 0
COCc1c(C(=O)NCCc2ccc(OC(F)F)cc2)oc2ccccc12 | x | 4 | -4 | x | x
Cc1cccc(C)c1Nc1nnc(SCC(=O)NC2CCS(=O)(=O)C2)s1 (configuration not stated) | 27 | 3 | 6 | -13 | 1
Cc1nc(C(F)(F)F)ccc1C(=O)N1CCC1(C)C(=O)Nc1ccc2c(c1)OCO2 (configuration not stated) | x | -1 | -14 | x | x
CCOCCCNC(=O)NC(CCC(C)C)c1c(-n2cccc2)sc2c1CCN(C)C2 (configuration not stated) | x | x | x | 5 | 0
CC(=O)c1ccc(OCC(O)CN2CCN(Cc3ccc4c(c3)OCO4)CC2)cc1 (configuration not stated) | 56*! | -2 | -6 | 3 | 2
Cn1cc(S(=O)(=O)Nc2ccc(F)c(Cl)c2)c(=O)n(C)c1=O | -10 | -6 | -6 | 0 | 0
CC(=O)Nc1ccc(S(=O)(=O)N2CCN(c3cc(C(F)(F)F)ccn3)CC2)cc1 | 4 | 5 | -9 | -7 | 0
CC1CCN(CC(=O)N2CCc3ccccc32)CC1 | 54* | 2 | -11 | -22 | 0
COc1ccc(C2N(S(=O)(=O)c3ccc(C)cc3)CCN2S(=O)(=O)c2ccc(C)cc2)cc1 | 36* | 0 | -13 | -4 | 1
CCCCC(Sc1nc(N)c(NC(=O)c2ccc(OCC)cc2)c(=O)[nH]1)C(=O)O (configuration not stated) | -7 | -2 | -5 | 31* | 0
C=CCn1c(SCc2cc(=O)n3cc(C)ccc3n2)nnc1-c1ccc(F)cc1 | 10 | 3 | 1 | 1 | -1
Cc1ccnc(N2C(=O)c3cccc4c([N+](=O)[O-])ccc(c34)C2=O)c1 | 6 | 9 | 51* | -5 | 2
CC1=C(n2nnc([N+](=O)[O-])n2)C(c2cccnc2)C(C#N)=C(N)O1 (configuration not stated) | -4 | u | 110* | 6 | 1
Cc1cc(C)cc(C(=O)O/N=C(\N)c2ccc(Br)cc2)c1 | 35* | u | 64* | 4 | 0
Cc1ccc(NC(=O)C(=O)Nc2ccc(C)cn2)nc1 | -8 | 0 | -9 | 0 | 0
